SMILES strings stand for the structures. Inconclusive results are not listed. A call without a number means that no potency is given here. Activity calls are given as the source filed them. Calls come from the whole dose curve.

A short description of this experiment: qHTS for Inhibitors of Cell Surface uPA Generation: Wild-type Protective Antigen (WT-PrAg) Counterscreen for Cherry-picked Compounds. The following applies: cells, WT protective antigen toxicity counterscreen; series mostly up to 115 µM. (Quantitative high-throughput screening tests each substance at several concentrations.)
As for `C=CCn1c(=O)c(C(=O)NCCc2ccc(Cl)cc2)c(O)c2cc(OC)c(OC)cc21`, the Potency entry is “inactive”.

Take `CCOC(=O)c1c(NC(=O)CC2SC(N)=NC2=O)sc2c1CCC(C)C2` (stereo not given): the Potency result was “inactive”.

In the case of `CCc1nnc(NC(=O)CSc2nnnn2-c2cccc(C(C)=O)c2)s1`, the Potency entry was “inactive”. Take `Cc1nn(C)c(C)c1S(=O)(=O)N1CCC(C(=O)NC2CCCCCC2)CC1`: the Potency entry was “inactive”. The value for `COc1ccc(C(=O)CC2(C(=O)O)CCCCC2)cc1` was “inactive”. Regarding `CCCCNc1nnc(SCC(=O)c2c(N)n(CCC)c(=O)[nH]c2=O)s1`, the Potency result was “inactive”. The value for `COc1cc(F)ccc1S(=O)(=O)n1c(C)nc2ccccc21` was “inactive”. `COc1ccc(C(C(=O)NC2CCCC2)N(C(=O)c2ccoc2C)c2ccc(C)c(C)c2)cc1` (stereo not given): the Potency result was “inactive”. The value for `Cc1ccccc1C(=O)NCC(=O)Nc1ccc(C)c(S(=O)(=O)N2CCCCCC2)c1` was “inactive”.

Take `O=C1[C@H]2[C@@H](c3ccc(F)cc3)N3C(=O)N(c4cccc(F)c4)C(=O)[C@@]3(Cc3ccc(Cl)cc3)[C@H]2C(=O)N1C1CCCCC1`: the Potency result was “inactive”. On to `Cc1nc(SCC(=O)NCCN2C(=O)CSC2=O)nc(C)c1C`, for which the Potency result is “inactive”. Take `Cc1cc(C)cc(NC(=O)C(OC(=O)c2ccc(O)cc2)c2ccccc2)c1` (stereo not given): the Potency entry is “inactive”. Take `COc1ccccc1NC(=O)COc1ccc(C(=O)NCc2ccccc2)cc1OC`: the Potency entry is “inactive”.

Take `COc1ccc(CC(=O)Nc2nc(C)cs2)cc1OC`: the Potency entry is “inactive”. The value for `O=C(Nc1ccc(Cl)cn1)C1CCCN(c2ncnc3c2nc2n3CCCCC2)C1` (stereo not given) was “inactive”; that for `COCCn1nnnc1C(C(C)C)N1CCCC(C)C1` (stereo not given) was “inactive”. Take `Cc1ccc(S(=O)(=O)NCC(=O)N/N=C/c2ccc(Cl)cc2)cc1`: the Potency entry was “inactive”. The value for `Cc1ccc(C(=O)COc2cc(O)c3c(=O)cc(-c4ccccc4)oc3c2)cc1` was “inactive”.

Consider `CCCCn1c(N)c(N(Cc2ccccc2OC)C(=O)COc2ccc(C)cc2)c(=O)[nH]c1=O`, for which the Potency result was “inactive”. The value for `COCCCN1CC23C=CC(O2)C(C(=O)O)C3C1=O` (stereo not given) was “inactive”. On to `CCCCN(CC(=O)NCc1ccc(F)cc1)C(=O)c1ccco1`, for which the Potency result is “inactive”.

For `COc1cc(CN2CCN(S(=O)(=O)c3ccccc3)CC2)cc(OC)c1OC`, the Potency result is “inactive”. With `COc1ccc(CCNC(=O)COC(=O)CNS(=O)(=O)c2ccc(SC)c([N+](=O)[O-])c2)cc1`, the Potency result is “inactive”. The value for `CCCc1nc2c(=O)n(C)c(=O)[nH]c2n1CCC` was “inactive”; that for `COc1ccc(CNC(=O)C2CCC(CNS(=O)(=O)c3ccc(C)cc3)CC2)cc1` (stereo not given) was “inactive”. As for `CC(C)NC(=O)CN1CCC(c2nc3ccccc3[nH]2)CC1`, the Potency result was “inactive”. `O=C(CSc1ccc(Cl)cc1)N1CCCC1`: the Potency result was “inactive”. `COc1ccc(-c2nn(CCC#N)cc2C(=O)Nc2ccccc2)cc1OC`: the Potency result is “inactive”.

Turning to `Cc1c(C(=O)N(Cc2ccccc2Cl)C2CCS(=O)(=O)C2)oc2ccccc12` (stereo not given), the Potency entry is “inactive”. The value for `Clc1ccccc1N1CCN(c2ncnc3nc[nH]c23)CC1` was “inactive”; that for `COC(=O)Cc1c(C)c2ccc(OCC(=O)N3CCCC(C)C3)c(C)c2oc1=O` (stereo not given) was “inactive”; that for `Cc1nc2ncccn2c1-c1csc(Nc2ccc(S(N)(=O)=O)cc2)n1` was “inactive”.

For `COCCNC(=S)N(CCc1c(C)[nH]c2ccccc12)Cc1ccco1`, the Potency result was “inactive”. The value for `CN(C)S(=O)(=O)c1ccc(NC(=O)COC(=O)CC2CC3CCC2C3)cc1` (stereo not given) was “inactive”; that for `COCCOC(=O)C1=C(C)NC(=O)NC1c1cccc2ccccc12` (stereo not given) was “inactive”; that for `CSCC[C@H](NC(=O)[C@H](Cc1ccccc1)n1c(=O)[nH]c2ccccc2c1=O)C(=O)N1CCC[C@H]1C(=O)O` was “inactive”. The value for `Cc1cc(C)nc(N2N=C(C(F)(F)F)CC2=O)n1` was “inactive”; that for `COc1ccccc1CN1CC(C(=O)NCc2cccc(C)n2)CCC1=O` (stereo not given) was “inactive”. The value for `Cc1ccc(C(CC(=O)N2CCCC2)c2ccccc2)c(O)c1` (stereo not given) was “inactive”; that for `O=C(NNC(=O)c1ccc2ccccc2c1)Nc1ccc(F)cc1` was “inactive”.

The values above are taken from PubChem BioAssay AID720518 (National Center for Advancing Translational Sciences (NCATS), 2013).
